Records with an inconclusive call do not appear. Activity calls are given as the source filed them. Unless noted, the call rests on the fitted dose curve; in most records, active means well fitted curve in the direction sought with a large enough effect in the repeat runs; inconclusive means weak or mixed curves; inactive means no such curve, though single readings can be large; an effect the other way counts as inactive or inconclusive.
Columns and labels:
[1] = qHTS assay to identify small molecule antagonists of the estrogen related receptor (ERR) signaling pathway from Tox21 library - cell viability counter screen (AID 1224834); further: nearly all actives have a fitted effect of over 30% in size; further: potency means the concentration at half of the fitted maximal effect
In short: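 Multiplexed viability counter screen in ERR cells: 17.5 h compound exposure at 37 C, CellTiter-Fluor added, 30 min at 37 C/5% CO2, fluorescence read.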

[2] = molecular target: Luciferin 4-monooxygenase (Photinus pyralis) (UniProt P08659); assay: qHTS assay to identify small molecule inhibitors of firefly luciferase (AID 1224835); further: nearly all actives have a fitted effect of over 25% in size; further: potency means the concentration at half of the fitted maximal effect
In short: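 Inhibition of purified Photinus luciferase is measured by luminescence. Substrate levels (D-luciferin, ATP) sit at their KM values. Each compound is tested in a concentration series.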

[3] = qHTS assay to identify small molecule agonists of the constitutive androstane receptor (CAR) signaling pathway - cell viability counter screen (AID 1224836); further: nearly all actives have a fitted effect of over 45% in size; further: potency means the concentration at half of the fitted maximal effect
In short: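 HepG2 cells stably carrying hCAR and a CYP2B6-2.2kb reporter; 15-concentration compounds plus PK11195 (final 0.75 uM), 23 hr at 37 C/5% CO2. Viability read by CellTiter-Fluor fluorescence.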

[4] = qHTS assay to identify small molecule antagonists of the constitutive androstane receptor (CAR) signaling pathway - cell viability counter screen (AID 1224837); further: nearly all actives have a fitted effect of over 45% in size; further: potency means the concentration at half of the fitted maximal effect
In short: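 Read-out: CellTiter-Fluor fluorescence after 23 hr at 37 C/5% CO2. Cells: HepG2 double-stable for hCAR and CYP2B6-2.2kb. Compounds tested at 15 concentrations in the presence of CITCO, final concentration 50 nM.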

[5] = qHTS assay to identify small molecule antagonists of the estrogen related receptor signaling pathway with the pleiotropic PPARgamma coactivator (PGC) from Tox21 10K library - cell viability counter screen (AID 1224840; active means well fitted cell-killing curve with a large enough effect in the repeat runs, not every such curve was filed as active; further: nearly all actives have a fitted effect of over 40% in size; further: potency means the concentration at half of the fitted maximal effect)
In short: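 Fluorescence read-out of CellTiter-Fluor viability reagent, added after cells had been exposed to compound in DMSO for 17.5 h at 37 C; 30 min development at 37 C/5% CO2. Cells: PGC/ERR line, 2,000/well.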

[6] = molecular target: Nuclear receptor subfamily 1 group I member 3 (Homo sapiens) (UniProt Q14994); assay: qHTS assay to identify small molecule agonists of the constitutive androstane receptor (CAR) signaling pathway (AID 1224839); further: nearly all actives have a fitted effect of over 15% in size; further: potency means the concentration at half of the fitted maximal effect
In short: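 HepG2 cells stably co-transfected with hCAR and a CYP2B6-2.2kb luciferase reporter; compounds at 15 concentrations with 0.75 uM PK11195 present. After 24 hr at 37 C, luciferase read by ONE-Glo luminescence.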

[7] = qHTS assay to identify small molecule agonists of the estrogen related receptor signaling pathway with the pleiotropic PPARgamma coactivator (PGC) from Tox21 10K library (AID 1224842); further: nearly all actives have a fitted effect of over 15% in size
In short: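 Luminescence from One-Glo (30 min, room temperature) measured after PGC/ERR cells had 18 h at 37 C with pinned compound (23 nL in DMSO). Cells had been seeded at 2,000 per well and pre-incubated 6 h.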

[8] = molecular target: Thyrotropin receptor (Homo sapiens) (UniProt P16473); assay: qHTS assay to identify small molecule agonists of the thyroid stimulating hormone receptor (TSHR) signaling pathway (AID 1224843; calls by dose curve; further: nearly all actives have a fitted effect of over 45% in size)
In short: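 A cell-based cAMP HTRF format was run in TSHR-transfected HEK293 cells, 800 per well. Treatment: 30 min, room temperature. Detection: 1 h with labelled cAMP and anti-cAMP cryptate. Concentration-response over 15 points, three replicates.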

[9] = molecular target: Nuclear receptor subfamily 1 group I member 3 (Homo sapiens) (UniProt Q14994); assay: qHTS assay to identify small molecule antagonists of the constitutive androstane receptor (CAR) signaling pathway (AID 1224838);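 further: HepG2 cells stably expressing hCAR with CYP2B6 luciferase reporter stimulated by CITCO; nearly all actives have a fitted effect of over 40% in size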
In short: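 Read-out: ONE-Glo luciferase luminescence after 30 min at room temperature. HepG2-CYP2B6-hCAR double-stable cells, compounds in 15-point titration plus 50 nM CITCO final, 24 h at 37 C/5% CO2.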

[10] = qHTS assay to identify small molecule antagonists of the estrogen related receptor signaling pathway with the pleiotropic PPARgamma coactivator (PGC) from Tox21 10K library (AID 1224841; call rule not given here; further: series mostly up to about 92 µM; actives are mostly falling curves and most rising ones were filed inactive; nearly all actives have a fitted effect of over 50% in size)
In short: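 Luminescence read-out (One-Glo luciferase reagent, 30 min at room temperature) from PGC/ERR cells exposed to DMSO-dissolved test compounds for 18 h at 37 C; cells, 2,000 per well, had been preincubated 6 h before compound transfer.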

Measured: Potency

Nuclear receptor subfamily 1 group I member 3 (Homo sapiens), sequence (Q14994 whole entry, looked up): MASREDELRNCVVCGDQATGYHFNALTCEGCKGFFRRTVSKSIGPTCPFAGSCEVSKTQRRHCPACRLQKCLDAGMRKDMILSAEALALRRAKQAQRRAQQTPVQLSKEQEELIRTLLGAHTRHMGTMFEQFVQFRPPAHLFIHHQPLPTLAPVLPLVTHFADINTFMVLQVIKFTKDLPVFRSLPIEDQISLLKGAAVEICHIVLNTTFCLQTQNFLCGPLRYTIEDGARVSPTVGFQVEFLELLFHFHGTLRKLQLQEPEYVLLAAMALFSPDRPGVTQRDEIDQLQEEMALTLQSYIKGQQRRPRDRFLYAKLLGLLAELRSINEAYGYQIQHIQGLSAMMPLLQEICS
Thyrotropin receptor (Homo sapiens), sequence (P16473 whole entry, looked up): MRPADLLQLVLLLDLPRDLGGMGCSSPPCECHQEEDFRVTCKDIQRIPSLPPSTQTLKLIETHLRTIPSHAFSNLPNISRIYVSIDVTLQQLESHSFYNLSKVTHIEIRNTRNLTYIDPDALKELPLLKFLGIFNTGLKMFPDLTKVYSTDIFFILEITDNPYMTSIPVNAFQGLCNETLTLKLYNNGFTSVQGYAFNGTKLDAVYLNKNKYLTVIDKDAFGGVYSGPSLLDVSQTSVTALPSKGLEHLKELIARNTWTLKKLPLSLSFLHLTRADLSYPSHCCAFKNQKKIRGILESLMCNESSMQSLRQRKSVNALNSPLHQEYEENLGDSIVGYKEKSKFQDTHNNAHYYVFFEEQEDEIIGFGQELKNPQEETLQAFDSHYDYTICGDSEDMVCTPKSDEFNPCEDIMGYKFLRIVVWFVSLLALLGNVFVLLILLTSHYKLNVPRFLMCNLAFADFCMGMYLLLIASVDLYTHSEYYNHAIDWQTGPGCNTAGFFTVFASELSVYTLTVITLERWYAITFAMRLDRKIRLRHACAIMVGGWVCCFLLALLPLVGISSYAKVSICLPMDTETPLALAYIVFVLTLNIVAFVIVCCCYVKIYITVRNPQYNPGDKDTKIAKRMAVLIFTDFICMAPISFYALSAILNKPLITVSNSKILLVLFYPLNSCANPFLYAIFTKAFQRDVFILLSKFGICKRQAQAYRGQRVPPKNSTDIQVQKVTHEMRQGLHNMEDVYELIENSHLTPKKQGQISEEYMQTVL
Luciferin 4-monooxygenase (Photinus pyralis), sequence (P08659 whole entry, looked up): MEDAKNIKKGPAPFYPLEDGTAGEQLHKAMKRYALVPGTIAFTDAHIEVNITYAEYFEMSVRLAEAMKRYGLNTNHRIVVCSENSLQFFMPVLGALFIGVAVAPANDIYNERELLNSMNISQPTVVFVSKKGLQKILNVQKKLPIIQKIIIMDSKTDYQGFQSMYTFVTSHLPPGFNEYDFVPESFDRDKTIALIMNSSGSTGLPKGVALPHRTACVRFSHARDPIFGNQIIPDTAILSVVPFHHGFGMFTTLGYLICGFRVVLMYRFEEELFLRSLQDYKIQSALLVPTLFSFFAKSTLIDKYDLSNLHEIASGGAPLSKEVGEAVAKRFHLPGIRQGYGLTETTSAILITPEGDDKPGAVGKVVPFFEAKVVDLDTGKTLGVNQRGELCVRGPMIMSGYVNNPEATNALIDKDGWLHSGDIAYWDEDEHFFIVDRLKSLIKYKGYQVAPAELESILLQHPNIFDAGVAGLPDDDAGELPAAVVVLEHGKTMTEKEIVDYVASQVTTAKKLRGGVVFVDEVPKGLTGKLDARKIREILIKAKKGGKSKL

CC1=C(CC=O)C(C)(C)CCC1
inactive: [1] | [2] | [3] | [4] | [5]

Cc1cc(O)c(C)c(C)c1O
inactive: [1] | [2] | [3] | [4] | [6] | [5] | [7]

OC(CCN1CCCC1)(c1ccccc1)C1CCCCC1 (stereo not drawn)
inactive: [1] | [2] | [3] | [4] | [5] | [8]

Oc1c(I)cc(I)c2cccnc12
active: [1] 29.8 µM
inactive: [2] | [3] | [4] | [9] | [5] | [8]

OCCN1CCN(CCCN2c3ccccc3Sc3ccc(Cl)cc32)CC1
inactive: [2] | [6] | [10] | [8]
active: [1] 26.6 µM | [3] 29.8 µM | [4] 29.8 µM

Cc1ccc(Cl)c(Nc2ccccc2C(=O)O)c1Cl
inactive: [1] | [2] | [3] | [4] | [5] | [8]

O=c1[nH]c2ccc(Cl)cc2o1
inactive: [1] | [2] | [3] | [4] | [5] | [10] | [7] | [8]

CC(=O)OCCN(CCOC(C)=O)c1ccc(N=Nc2ccc([N+](=O)[O-])cc2C#N)cc1
inactive: [3] | [4] | [9] | [7]
active: [1] 48.6 µM | [2] 35.6 µM | [5] 48.6 µM

CC1(C)S[C@@H]2[C@H](NC(=O)C(c3ccccc3)S(=O)(=O)O)C(=O)N2[C@H]1C(=O)O (stereo partly drawn)
inactive: [1] | [2] | [3] | [4] | [5] | [8]

O=C1CCCCCCCCCCOCCCCO1
inactive: [1] | [2] | [4] | [9] | [6] | [5]

O=C1NC(=O)c2cc([N+](=O)[O-])ccc21
inactive: [1] | [2] | [3] | [4] | [5] | [8]

CCCC(C(=O)OCCN(CC)CC)(c1ccccc1)c1ccccc1
inactive: [2] | [3] | [9] | [7]
active: [1] 29.8 µM | [6] 11.9 µM

Cc1cscn1
inactive: [1] | [2] | [3] | [4] | [5] | [8]
